Screens from PubChem BioAssay.
NS1 inh: qHTS Assay for Inhibitors of Influenza NS1 Protein Function. Potency, µM (series often up to 46.1 µM), inactives show top-dose activity, positive = more growth. 270,000 compounds, 0.4% hits; calls by dose curve; also: actives are rising curves; nearly all actives have a fitted effect of over 50% in size
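Read-out: OD600 growth recovery of NS1-expressing budding yeast. Cells grown overnight at 30C in -URA glucose medium, washed, resuspended and diluted 1:100 in 2% galactose assay medium, pH 6.0. Same strain lacking NS1 served as positive control.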
Tb PYK inh: qHTS of Trypanosoma Brucei Inhibitors; Potency, µM (titrated, usually from 76.8 µM), for the others: at the top dose activity, negative = inhibition, hits mostly inhibitors; 410,000 compounds, 0.12% hits; AID 624173, 2012; pyruvate kinase (Trypanosoma brucei), Q57TT1; TbPYK enzyme, Kinase-Glo Plus ATP luminescence, 45 min; also: % is scaled to controls: 0 for no effect and ±100 for the full control effect; nearly all actives have a fitted effect of over 50% in size
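In this concentration-response screen, enzyme-free wells defined baseline while DMSO plates tracked drift. Each reaction combined TbPYK, substrate, compound and 130 uM ADP for 45 min at room temperature. Kinase-Glo Plus luminescence gave the signal.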
SARS PLpro yeast: qHTS of Yeast-based Assay for SARS-CoV PLP; S. cerevisiae expressing SARS-CoV PLpro, growth rescue; Potency, µM (titrated, usually from 32.9 µM), inactives show at the highest dose activity, positive = growth rescue, usual class: activators; 330,000 compounds, 0.19% hits; AID 485353, 2010; calls by dose curve; also: 0% is about no effect; nearly all actives have a fitted effect of over 55% in size
LmPK inh: qHTS Assay for Inhibitors of Leishmania Mexicana Pyruvate Kinase (LmPK) | Potency, µM (highest dose often 57.5 µM), for inactives: top-dose activity change, negative = inhibition, usual class: inhibitors | AID 1721, 2009 | purified LmPK, Kinase-Glo ATP luminescence, 1 h | 290,000 compounds, 0.37% hits | Q27686; also: % is scaled to controls: 0 for no effect and ±100 for the full control effect
Target sequence (Q27686 whole entry, looked up): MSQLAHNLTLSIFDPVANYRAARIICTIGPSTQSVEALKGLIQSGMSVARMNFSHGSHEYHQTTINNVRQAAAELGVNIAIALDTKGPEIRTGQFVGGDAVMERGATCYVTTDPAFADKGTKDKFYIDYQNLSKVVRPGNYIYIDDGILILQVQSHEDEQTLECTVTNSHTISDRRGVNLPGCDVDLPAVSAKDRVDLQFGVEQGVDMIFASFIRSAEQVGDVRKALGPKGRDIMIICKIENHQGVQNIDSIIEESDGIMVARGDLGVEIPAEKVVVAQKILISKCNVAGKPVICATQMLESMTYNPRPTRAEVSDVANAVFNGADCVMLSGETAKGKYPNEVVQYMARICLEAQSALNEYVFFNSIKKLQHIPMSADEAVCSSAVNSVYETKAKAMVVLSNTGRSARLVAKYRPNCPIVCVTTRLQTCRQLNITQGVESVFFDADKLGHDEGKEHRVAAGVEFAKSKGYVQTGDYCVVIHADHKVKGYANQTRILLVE
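ATP generated from ADP (0.1 mM) and PEP (0.5 mM) by 0.1 nM LmPK over 1 h at room temperature (pH 7.2 imidazole buffer) was detected by coupled luciferase luminescence. Values were normalized to uninhibited and no-enzyme wells.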
Sm TGR block: qHTS Assay for the Inhibitors of Schistosoma Mansoni Peroxiredoxins | purified TGR, DTNB reduction, TNB absorbance 405 nm | 360,000 compounds, 3% hits | Potency, µM (series often up to 114 µM), for the others: top-dose activity change, negative = inhibition, hits mostly inhibitors | Schistosoma mansoni thioredoxin glutathione reductase (TGR), Q962Y6; also: % is scaled to controls: 0 for no effect and ±100 for the full control effect; nearly all actives have a fitted effect of over 60% in size
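First, TGR (20 nM dispensed) and NADPH were mixed with compound. Second, a 15 min room-temperature incubation followed. Third, further NADPH and then DTNB were added to start the reaction. Finally, TNB absorbance was monitored kinetically.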
RE007 growth inh: qHTS Assay for Inhibitors of the HIV-1 protein Vpr. S. pombe RE007 Vpr strain, BacTiter-Glo ATP luminescence, 24 h. Potency, µM (doses to about 92.2 µM), for the others: top-dose activity change, negative = less growth, hits mostly inhibitors. 360,000 compounds, 0.21% hits. AID 651644, 2012; active = well fitted falling curve with a large enough effect; inconclusive = small, poorly fitted or top-dose-only effect; inactive = no such curve, though single readings can be large or run the other way; also: % is scaled to controls: 0 for no effect and ±100 for the full control effect; nearly all actives have a fitted effect of over 50% in size
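Fission yeast strain RE007, carrying one chromosomally integrated HIV-1 vpr copy, was seeded at OD 0.01 in PMG+AL medium with 23 nL pinned compound. After 24 h at 30 °C and 99% humidity, viability was read by BacTiter-Glo luminescence.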
* marks the source's active call; other numbers are inactive results; ? = inconclusive; . = no result shown; [ ] = another dose, or the depositor's remark. A selection: hits, their analogues and other compounds. The true share with any hit is near 3.3%. Unless noted, calls follow the shape of the dose curve; as a rule, active = well fitted curve in the direction sought with a large enough effect; inconclusive = small, poorly fitted or top-dose-only effect, or another doubt; inactive = no such curve, though single readings can be large; an effect the other way counts as inactive or inconclusive. Potency is read from the fitted curve at half-maximal effect.

SMILES | NS1 inh | Tb PYK inh | SARS PLpro yeast | LmPK inh | Sm TGR block | RE007 growth inh
COc1ccc(-c2noc(CSc3nnc(-c4ccncc4)n3-c3ccc(C)cc3)n2)cc1OC | . | 4% | . | . | -4% | .
Cc1onc(-c2c(F)cccc2Cl)c1C(=O)ONC(=O)c1ccco1 | -2% | 1% | -3% | 7% | 13µM* | 14%
COC(=O)[C@@H]1C[C@@H]2CC[C@@H](O)C[C@@H]2N1Cc1ccccc1OS(=O)(=O)c1ccc(C)cc1 | 0% | 1% | -2% | 3% | 28µM* | 1%
Cc1ccc(NC(=O)CN2C(=O)S/C(=C\c3cc(C)n(C)c3C)C2=O)cc1 | 5% | -15% | 3% | -1% | -5% | -26%
O=Nc1ccc(NOC(=O)c2ccccc2)cc1 | -20% | ? | 28% | 13µM* | 5% | 10µM*
COc1ccc(NC(=O)C2CCCO2)cc1 (stereo unspecified) | 6% | 3% | 12% | 1% | -2% | 0%
CSc1nnc(CNS(=O)(=O)c2ccc(Br)cc2)n1C | 8% | -9% | 2% | -4% | 10% | 5%
Cc1c(C(=O)NCc2ccccc2Br)oc2c1-c1[nH]ncc1CC2 | . | -5% | . | . | 1% | .
COc1ccc([N+](=O)[O-])cc1NC(=O)C(C)OC(=O)/C=C/c1ccco1 (stereo unspecified) | 0% | -13% | 15% | 1% | 50µM* | .
CC1CCCCC1N(C)C1CCN(C(=O)CNC(=O)/C=C/c2cccc(Cl)c2)CC1 (stereo unspecified) | 5% | 3% | 3% | -3% | 35µM* | 6%
C=CCC1(C(C)CCC)C(=O)NC(=O)NC1=O (stereo unspecified) | . | 0%[157 µM] | . | . | . | .
O=C(O)C(Oc1nc(=S)[nH]c(=S)[nH]1)(c1ccc(Cl)cc1)c1ccc(Cl)cc1 | -3% | . | . | . | . | .
COc1ccc2nc(/N=C/c3c(C)[nH]n(-c4ccc(C)cc4)c3=O)sc2c1 | 3% | -23% | -79% | 13µM* | 1% | ?
Nc1cc(N)c(OCC(F)(F)F)cc1OCC(F)(F)F | ? | -27% | -5% | -6% | 1.1µM* | 6%
COc1ccc(-c2cn3nc(N4CCCC(C(=O)NCc5ccc(Cl)cc5)C4)sc3n2)cc1 (stereo unspecified) | . | 2% | . | . | 5% | .
O=S(=O)(c1cccc(NC(=S)Nc2ccc(Br)cc2Cl)c1)N1CCOCC1 | 4% | -7% | 1% | 6% | 14µM* | 5%
CC(NC(=O)c1ccc2c(c1)N(Cc1ccc(Cl)cc1)C(=O)c1ccccc1S2=O)c1ccccc1 (stereo unspecified) | . | -6% | . | . | -13% | .
CNc1ncnc(Sc2ccc(Cl)cc2)c1[N+](=O)[O-] | 4% | -12% | 0% | 10% | 0.56µM* | -8%
Cc1ccc(-n2c(C)cc(/C=C3/C(=O)NC(=O)N(C)C3=O)c2C)cc1 | 15% | 1% | 4% | -5% | -34% | 15%
Cc1ccc(CNC(=O)CCc2nc3cccnc3n2Cc2ccccc2)cc1 | . | 1% | . | . | 2% | .
O=C(OCc1cc(=O)n2nc(-c3cccs3)sc2n1)c1ccc(Cl)cc1 | . | -5% | . | . | 2% | .
Cc1ccc(C)c(N(CC(=O)NC2CCCCC2)C(=O)c2snc(C(N)=O)c2N)c1 | 13% | 0% | 1% | 8% | -6% | -12%
CC(/C=N/n1c(-c2ccccc2)n[nH]c1=S)=C\c1ccco1 | -2% | ? | -6% | -16% | ? | -8%
O=C(Nc1cccc(-c2nc3ccccc3o2)c1)C(F)(F)F | . | -3% | . | . | 3% | .
CC(=O)O[C@H]1C[C@@H]2OC3C=C(C)CCC3(C)[C@@]1(C)[C@@]21CO1 (stereo partly specified) | . | -6% | . | . | . | 3.2µM*
SMILES | NS1 inh | Tb PYK inh | SARS PLpro yeast | LmPK inh | Sm TGR block | RE007 growth inh
CCC(C(=O)Nc1cccc(-c2cn3cccnc3n2)c1)c1ccccc1 (stereo unspecified) | . | -6% | . | . | 0% | .
N#CC(c1ccccc1)C1CCN(Cc2ccccc2)CC1 (stereo unspecified) | 0% | -10% | 14% | 1% | 89µM* | -7%
CN(CC1CCN(CCc2cccc(C(F)(F)F)c2)CC1)C(=O)c1ccc(F)cc1F | 7% | 0% | -3% | 5% | 40µM* | 8%
O=C(O)c1cc(Cl)cc(Cc2cc(Cl)cc(C(=O)O)c2O)c1O | -3% | . | . | . | . | .
COCCNCC(=O)Nc1ccc(C)c(S(=O)(=O)N2CCCCC2)c1 | . | 17% | 3% | 5% | 6% | -1%
CCCCN1C(=O)NC(=O)/C(=C/c2cnc(SC)nc2)C1=O | 10% | ? | 7% | 12% | 7.1µM* | -18%
O=C(NCc1cccnc1)C1c2ccccc2C(=O)N1Cc1ccco1 (stereo unspecified) | -10% | -3% | 1% | -1% | 35µM* | 9%
COc1ccc(/C=N\Nc2ccc([N+](=O)[O-])cc2[N+](=O)[O-])c(C(=O)O)c1OC | 9% | -27% | 0% | -2% | 8.9µM* | -9%
C(=C\c1nc2ccccc2[nH]1)/c1ccccc1 | -109% | ? | -34% | 8.9µM* | 9% | 32µM*
O=C(N/N=C/c1ccc(N2CCOCC2)o1)c1cccc(F)c1 | 5% | ? | 7% | -14% | 10µM* | 16%
c1ccc(CN2CC[C@@H](CNc3ncnc4ccccc34)C2)cc1 | -5% | . | . | . | . | .
Cc1nnc(NC(=O)c2cc(-c3ccco3)nc3ccccc23)s1 | . | . | 1% | . | 7.9µM* | .
Cc1ccc(S(=O)(=O)c2nc(-c3ccco3)oc2N2CCC(C)CC2)cc1 | -39% | -18% | -11% | 2% | 40µM* | 6%
C#CCOCCOCCOCCNc1nc(N2CCN(C(=O)CCCCCCCCCCNC(=O)[C@H](CCCCN)n3cc(CCO)nn3)CC2)nc(N2CCN(C(=O)CCCCCCCCCCNC(=O)[C@H](CCCCN)n3cc(CCO)nn3)CC2)n1 | . | 2% | 0% | . | 35µM* | 19%
CCOC(=O)C1=C(c2ccccc2)OC(N)=C(C#N)C1c1ccc(Br)s1 (stereo unspecified) | 3% | 1% | 9% | 1% | 40µM* | -24%
CC(CNC(=O)c1cnn(-c2ccc(F)cc2)c1-n1cccc1)c1ccccc1 (stereo unspecified) | . | 5% | . | . | -11% | .
CSc1ccc(C2Nc3cccc4cccc(c34)N2)cc1 | -13% | -12% | -2% | 23% | 25µM* | 6%
CCn1c(=O)c2c(n3c(=S)[nH]nc13)-c1ccccc1CC21CCCCC1 | . | ? | -2% | 14µM* | -8% | 0%
Cn1cc(C(=O)c2ccccc2)cc1-c1nc2ccccc2n1C | -92% | -2% | -17% | 5% | -8% | -3%
CCOC(=O)c1sc(N(Cc2ccccc2)C(=O)COC(=O)c2ccccc2O)nc1C | -5% | 2% | -4% | -3% | -8% | -14%
